{"source": "PubChem BioAssay (NCI)", "note": "The panel holds about 83,000 compounds, 20% with a hit somewhere; the sample as a whole holds those more often.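 The test compound was applied at a single concentration to cells in 96-well plates for 48 hours, and percent growth was recorded.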 Unmarked numbers belong to inactive results. The source made the active and inactive calls. Rule for the calls: active = growth percent below 10; inactive = the rest.", "data": [{"tested_on": "SK-MEL-2 melanoma", "assay": "NCI-60 one-dose screen, 48 h (100 = growth as untreated, 0 = no growth, -100 = all killed)", "conditions": "10 µM unless noted", "values": [{"smiles": "O=S(=O)(NCCCNc1nccc(-c2[nH]c(-c3ccccc3)nc2-c2ccc(F)c(O)c2)n1)c1cccc(F)c1", "growth": "39.2%"}, {"smiles": "Cn1cc(-c2cc3ncnc(Nc4ccc(NC(=O)Nc5cc(C(C)(C)C)on5)cc4)c3s2)cn1", "growth": "-9.06% (active)"}, {"smiles": "Cn1ncc2c(C(=O)c3ccc(F)cc3)nc(C(C)(C)C)nc21", "growth": "103%"}, {"smiles": "N#Cc1c(-c2cccs2)cc(-c2cnccn2)nc1SCC(=O)N/N=C/c1ccc(Cl)cc1", "growth": "121%"}, {"smiles": "O=C(/C=C/c1cc(Cl)ccc1Cl)Nc1ncc(Cc2ccc(Cl)cc2)s1", "growth": "24.4%"}, {"smiles": "CNC(=O)c1cc(N2CCc3cc(NC(=O)Nc4ccc(N5CCN(C)CC5)c(C(F)(F)F)c4)ccc32)ccn1", "growth": "99.4%"}, {"smiles": "CCc1cc(O)ccc1Nc1cc(-c2ccc(-n3cccn3)cc2)[nH]n1", "growth": "87.3%"}, {"smiles": "COc1ccc2[nH]cc(-c3nc(N)nnc3-c3cn(C)c4ccc(Br)cc34)c2c1", "growth": "9.85% (active)"}, {"smiles": "CCCCCCCCCCCC(=O)NC(C)(C)C(=O)N1CCCC1C(=O)NC(C)(C)C(=O)NC(C)(C)C(=O)N1CCCC1C(=O)NC(C)(C)C(=O)NC(C)(C)C(=O)N1CCCC1C(=O)NC(C)C(=O)NCCC(=O)NC(C)C(=O)NC(C)(C)C(=O)NC(C)(C)C(=O)NC(C)(C)C(=O)NCCC(=O)NC(C)(C)C(=O)NC(C)(C)C(=O)NC(C)(C)C(=O)NC(C)C(=O)NCCC(=O)O", "note": "(stereo not drawn)", "growth": "-96.2% (active)"}, {"smiles": "CCCc1[nH]c(-c2cc(N)ccc2Cl)c2c1C(=O)CCCC2", "growth": "95.5%"}, {"smiles": "CC1=C(C)C(=O)C(Nc2ccc(C)cc2)=C(Br)C1=O", "growth": "111%"}, {"smiles": "O=S(=O)(Oc1ccc(-c2cn3ccsc3n2)cc1)c1cccc(C(F)(F)F)c1", "growth": "101%"}, {"smiles": "C#CCOc1cccc(/C(N)=N/C(N)=N/c2nc3ccccc3s2)c1", "growth": "103%"}, {"smiles": "CCOC(=O)c1c(NC(=O)c2ccc(C(F)(F)F)cc2)sc2c(CN3CCN(C)CC3)c(O)ccc12", "growth": "44.8%"}, {"smiles": "Cc1ccc(NC(=O)Nc2nc3ccc([N+](=O)[O-])cc3s2)cc1", "growth": "-15.2% (active)"}, {"smiles": "CCOC(=O)c1c(NCC(=O)Nc2cccc([N+](=O)[O-])c2)sc(C(C)=O)c1C", "growth": "-15% (active)"}, {"smiles": "O=C(CCCCCCNC(=O)C(O)(O)C(F)(F)F)Nc1ccc(Br)cc1", "growth": "-24.7% (active)"}, {"smiles": "Cc1ccccc1N1CCN(C2=C(Cl)C(=O)c3ncccc3C2=O)CC1", "growth": "81.1%"}, {"smiles": "O=C1[C@@H]2Cc3c([nH]c4ccccc34)[C@H](c3ccc(Br)cc3)N2C(=O)CN1C1CCN(Cc2c(Cl)cccc2Cl)CC1", "growth": "99.8%"}, {"smiles": "Cc1ccc(CSC2=C(Cl)CN(c3ccc(Cl)cc3)C2=O)cc1", "growth": "104%"}, {"smiles": "COC(=O)CCCNCCCn1ccc2cc(NCc3cccc(-c4ccccc4)c3C)ccc21", "growth": "95.6%"}, {"smiles": "C#CCOc1ccccc1/C=N/Nc1nc(-c2ccc(Cl)cc2)cs1", "growth": "102%"}, {"smiles": "CC(=O)c1c([Si](C)(C)C)c2cc(C#N)ccn2c1C(=O)c1ccc(Br)cc1", "growth": "89.4%"}, {"smiles": "O=C(COc1ccc(/C=C2\\C(=O)Nc3ccc(F)cc32)cc1)Nc1ccccc1", "growth": "122%"}, {"smiles": "COc1ccc(CC(C)=C(c2ccc(OCCN3CCCC3)cc2)c2ccc(OCCN3CCCC3)cc2)cc1", "growth": "-91.8% (active)"}, {"smiles": "O=C(CSc1nc2ccccc2c(=O)n1-c1ccc(S(=O)(=O)Nc2ccc(Cl)nn2)cc1)Nc1ccc(S(=O)(=O)Nc2ccc(Cl)nn2)cc1", "growth": "120%"}, {"smiles": "C=C(C)[C@@H]1CC[C@]2(COP(=O)(OCC)OCC)CC[C@]3(C)[C@H](CC[C@@H]4[C@@]5(C)CC[C@H](OP(=O)(OCC)OCC)C(C)(C)[C@@H]5CC[C@]43C)[C@@H]12", "growth": "67.9%"}, {"smiles": "COC(=O)c1cccc(NC2=C(Cl)C(=O)C(C)=C(C)C2=O)c1", "growth": "98%"}, {"smiles": "Cn1cc(-c2nc(N)nnc2-c2c[nH]c3ccc(Br)cc23)c2cc(F)ccc21", "growth": "113%"}, {"smiles": "O=C(O)c1ccc(-n2c(=O)n(-c3cccc(C(F)(F)F)c3)c(=O)c3cc(-c4ccc(F)cc4F)ccc32)cc1", "growth": "-32% (active)"}, {"smiles": "O=C1[C@H]2Cc3c([nH]c4ccccc34)[C@H](c3ccc(Br)cc3)N2C(=O)CN1C1CCN(CC2CCCCC2)CC1", "growth": "109%"}, {"smiles": "C#Cc1nc(/C=C/CCCCCCC(=O)NO)cs1", "growth": "96.1%"}, {"smiles": "C#CCN(C)CCCOc1ccc(NC(=O)CCCCCCCCC(=O)NO)cc1Cl", "growth": "96.7%"}]}]}
